Results from PubChem BioAssay AID1159580 (chemical genetic matrix, 2015).
Out of some 5,500 compounds screened, about 2,000 (36%) were called active. Roughly 18% stayed inconclusive and do not appear here. The list shows a part of the results. Unmarked numbers belong to inactive results. No stated cut-off is given here; in the data, active means normalized growth mostly below about 0.91 (no sharp cut-off); inconclusive means no clear call, values can overlap the other calls; inactive means mostly above about 0.92.

Assay: chemical genetic growth profiling, strain panel (AID 1159580);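 further: tested at 20 µM; growth read once vehicle control cultures reached saturation at 30 °C; 1 = growth at the plate median or of vehicle wells; lower values mean less growth of the strain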
Details: S. cerevisiae deletion strains, growth OD
[1] = locus YAL013W, strain DEP1, hits give low values
[2] = locus YMR307W, strain GAS1, hits give low values
[3] = locus YNL128W, strain TEP1, hits give low values
[4] = locus YNL153C, strain GIM3, hits give low values
[5] = locus YNL322C, strain KRE1, hits give low values
[6] = locus YAL040C, strain CLN3, hits give low values
[7] = locus YCL061C, strain MRC1 (second series), hits give low values
[8] = locus YDR150W, strain NUM1, hits give low values
[9] = locus YDR363W, strain ESC2, hits give low values
[10] = locus YER002W, strain NOP16, hits give low values
[11] = locus YGR078C, strain PAC10, hits give low values
[12] = locus YGR229C, strain SMI1, hits give low values
[13] = locus YMR263W, strain SAP30, hits give low values
[14] = locus YNL175C, strain NOP13, hits give low values
[15] = locus YNL197C, strain WHI3, hits give low values
[16] = locus YNL224C, strain SQS1, hits give low values
[17] = locus YOR083W, strain WHI5 (second series), hits give low values
[18] = locus YPL241C, strain CIN2, hits give low values

## CC1=CC(=O)C2=C(C)CC[C@@H]3[C@H](OC(=O)[C@H]3C)[C@@H]12
[1]
  normalized growth: 1
Locus YBR021W, strain FUR4, hits give low values
  normalized growth: 0.965
Locus YBR229C, strain ROT2, hits give low values
  normalized growth: 0.987
Locus YCL029C, strain bik1, hits give low values
  normalized growth: 0.975
Locus YDL035C, strain GPR1, hits give low values
  normalized growth: 0.998
Locus YDL074C, strain BRE1, hits give low values
  normalized growth: 0.986
Locus YDL101C, strain DUN1, hits give low values
  normalized growth: 0.995
Locus YDL185W, strain tfp1, hits give low values
  normalized growth: 0.978
Locus YDL192W, strain arf1, hits give low values
  normalized growth: 1.01
Locus YDR101C, strain arx1, hits give low values
  normalized growth: 0.981
Locus YDR162C, strain NBP2, hits give low values
  normalized growth: 1.01
Locus YDR318W, strain mcm21, hits give low values
  normalized growth: 1
Locus YDR388W, hits give low values
  normalized growth: 0.981
Locus YDR502C, strain sam2, hits give low values
  normalized growth: 0.983
Locus YEL061C, strain CIN8, hits give low values
  normalized growth: 0.997
Locus YER110C, hits give low values
  normalized growth: 0.979
Locus YER155C, strain BEM2, hits give low values
  normalized growth: 0.987
Locus YER167W, strain BCK2, hits give low values
  normalized growth: 0.992
Locus YGL078C, strain dbp3, hits give low values
  normalized growth: 0.977
Locus YGL086W, strain mad1, hits give low values
  normalized growth: 0.979
Locus YGL248W, strain PDE1, hits give low values
  normalized growth: 1.01
Locus YGR135W, strain pre9, hits give low values
  normalized growth: 0.997
Locus YGR252W, strain gcn5, hits give low values
  normalized growth: 1.07
Locus YHR030C, strain SLT2, hits give low values
  normalized growth: 0.99
Locus YHR079C, strain IRE1 (second series), hits give low values
  normalized growth: 0.985
Locus YHR094C, strain hxt1, hits give low values
  normalized growth: 0.991
Locus YHR129C, strain ARP1, hits give low values
  normalized growth: 0.997
Locus YHR200W, strain rpn10, hits give low values
  normalized growth: 0.998
Locus YIL066C, strain RNR3, hits give low values
  normalized growth: 0.999
Locus YIL073C, strain SPO22, hits give low values
  normalized growth: 0.99
Locus YIL125W, strain kgd1, hits give low values
  normalized growth: 0.986
Locus YIR030C, strain dcg1, hits give low values
  normalized growth: 0.985
Locus YJL095W, strain BCK1, hits give low values
  normalized growth: 1.04
Locus YJL134W, strain LCB3, hits give low values
  normalized growth: 0.992
Locus YJL168C, strain set2, hits give low values
  normalized growth: 0.984
Locus YJL187C, strain SWE1 (second series), hits give low values
  normalized growth: 1.01
Locus YJR043C, strain POL32, hits give low values
  normalized growth: 1.01
Locus YKL009W, strain mrt4, hits give low values
  normalized growth: 1
Locus YKL068W, hits give low values
  normalized growth: 0.985
Locus YKL085W, strain MDH1 (second series), hits give low values
  normalized growth: 0.995
Locus YKL085W, strain MDH1, hits give low values
  normalized growth: 0.995
Locus YKL190W, strain CNB1, hits give low values
  normalized growth: 1.01
Locus YKR001C, strain vps1, hits give low values
  normalized growth: 0.965
Locus YLR039C, strain RIC1, hits give low values
  normalized growth: 1.02
Locus YLR058C, strain SHM2, hits give low values
  normalized growth: 1
Locus YLR102C, strain apc9, hits give low values
  normalized growth: 0.981
Locus YLR262C, strain YPT6, hits give low values
  normalized growth: 1.01
Locus YLR268W, strain sec22, hits give low values
  normalized growth: 0.976
Locus YLR330W, strain CHS5, hits give low values
  normalized growth: 0.993
Locus YLR342W, strain FKS1 (second series), hits give low values
  normalized growth: 0.989
Locus YLR371W, strain rom2, hits give low values
  normalized growth: 0.959
Locus YLR418C, strain cdc73, hits give low values
  normalized growth: 1.01
Locus YML016C, strain PPZ1, hits give low values
  normalized growth: 0.99
Locus YML032C, strain rad52, hits give low values
  normalized growth: 1.01
Locus YML124C, strain tub3, hits give low values
  normalized growth: 0.989
Locus YMR078C, strain ctf18, hits give low values
  normalized growth: 1
Locus YMR223W, strain ubp8, hits give low values
  normalized growth: 1.03
[2]
  normalized growth: 1
Locus YNL067W, strain RPL9B, hits give low values
  normalized growth: 1.02
[3]
  normalized growth: 0.984
[4]
  normalized growth: 1.01
Locus YNL233W, strain BNI4, hits give low values
  normalized growth: 1
Locus YNL250W, strain rad50, hits give low values
  normalized growth: 0.995
Locus YNL271C, strain bni1, hits give low values
  normalized growth: 0.984
Locus YNL298W, strain CLA4, hits give low values
  normalized growth: 0.99
Locus YNL307C, strain MCK1, hits give low values
  normalized growth: 0.971
[5]
  normalized growth: 1
Locus YNR052C, strain pop2, hits give low values
  normalized growth: 0.996
Locus YOL012C, strain htz1
  normalized growth: 0.989
Locus YOL147C, strain pex11, hits give low values
  normalized growth: 0.987
Locus YOR061W, strain CKA2, hits give low values
  normalized growth: 0.992
Locus YOR069W, strain VPS5, hits give low values
  normalized growth: 0.986
Locus YOR136W, strain idh2, hits give low values
  normalized growth: 0.971
Locus YOR144C, strain elg1, hits give low values
  normalized growth: 0.988
Locus YOR184W, strain ser1, hits give low values
  normalized growth: 0.974
Locus YOR316C, strain cot1, hits give low values
  normalized growth: 0.984
Locus YPL055C, strain LGE1, hits give low values
  normalized growth: 0.999
Locus YPR119W, strain clb2, hits give low values
  normalized growth: 1
Locus YPR141C, strain kar3, hits give low values
  normalized growth: 0.98
Locus YPR163C, strain tif3, hits give low values
  normalized growth: 0.978
Locus YPR167C, strain met16, hits give low values
  normalized growth: 1.02
Strain wtn01, hits give low values
  normalized growth: 0.971

## N#C/C(=C\c1ccc(O)c(O)c1)C(=O)NCCc1ccccc1
[6]
  normalized growth: 0.986
[7]
  normalized growth: 0.987
[8]
  normalized growth: 0.988
[9]
  normalized growth: 1
[10]
  normalized growth: 0.995
[11]
  normalized growth: 1.01
[12]
  normalized growth: 0.952
Locus YJR075W, strain HOC1, hits give low values
  normalized growth: 0.99
[13]
  normalized growth: 1
[2]
  normalized growth: 1.01
[3]
  normalized growth: 0.999
[14]
  normalized growth: 1
[15]
  normalized growth: 1
[16]
  normalized growth: 0.998
[5]
  normalized growth: 1
[17]
  normalized growth: 0.994
[18]
  normalized growth: 0.996

## CC(C)(C)c1cc(C=C(C#N)C#N)cc(C(C)(C)C)c1O
[6]
  normalized growth: 0.965
[7]
  normalized growth: 1.01
[8]
  normalized growth: 1.01
[9]
  normalized growth: 1.03
[10]
  normalized growth: 1.02
[12]
  normalized growth: 1.02
[2]
  normalized growth: 0.999
[3]
  normalized growth: 0.973
[4]
  normalized growth: 0.821
[14]
  normalized growth: 0.943
[15]
  normalized growth: 0.884 (active)
[16]
  normalized growth: 0.931
[17]
  normalized growth: 0.85 (active)
[18]
  normalized growth: 1

## N#C/C(=C/c1ccc(O)c(O)c1)C(N)=S
[1]
  normalized growth: 0.959
[6]
  normalized growth: 0.973
[7]
  normalized growth: 0.997
[9]
  normalized growth: 0.73 (active)
[10]
  normalized growth: 0.995
[11]
  normalized growth: 0.995
[12]
  normalized growth: 0.972
[13]
  normalized growth: 0.956
[2]
  normalized growth: 1
[4]
  normalized growth: 0.988
[14]
  normalized growth: 0.977
[15]
  normalized growth: 0.98
[16]
  normalized growth: 0.985
[17]
  normalized growth: 0.958
[18]
  normalized growth: 0.975
